HSF1 inhib = HSF1 inhibition; NIH3T3-HGL HSE-luciferase, MG132-induced, luminescence 8 h; active compounds read low; activity change, negative = inhibition, % at 7.5 µM (by protocol); 300,000 tested, 0.77% active; AID 2098;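 active = more than half of replicate wells show activity change below -50%, luminescence cut by over half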;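 note: luciferase reports HSF-1 transcriptional activity via heat shock element; 0% = median of DMSO wells and -100% = zero luminescence signal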
HSF1 activator = increases HSF-1 driven luciferase reporter signal; NIH3T3-HGL HSF-1 luciferase reporter, MG132, 8 h; 100% = twice DMSO control signal; activation, % at 9 µM; 300,000 tested, 1.7% active; AID 504408;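 active = mean replicate activation of at least 50% with a set share of replicates each reaching 50%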;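 note: 0% = median of the neutral control wells and 100% = twice that signal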
FXN GAA850 act = increases GAA850 frataxin promoter reporter activity | HEK293 lucGAA850 FXN promoter luciferase reporter, 24 h; percent of 10 µM SAHA response | activation, % at 6 µM | 360,000 tested, 0.56% active | AID 540364;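 active = activation above the average of all compounds screened plus 3 SD, cutoff fixed separately per campaign, cut at about 7.5% in these data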;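 note: 0% = DMSO wells and 100% = 10 µM SAHA wells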
NR0B1 inh = inhibits human nuclear receptor DAX1; P51843; HEK293 Gal4-DAX1 luciferase reporter, luminescence; inhibition, % at 6.75 µM; 340,000 tested, 0.99% active; AID 504766;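 active = inhibition above the mean over all tested compounds plus 3 SD, cut at about 4.2% in these data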;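 note: 0% = DAX1-transfected cells with DMSO and 100% = empty-vector control cells with DMSO; inhibition shows as a rise in luminescence from relieved DAX1 repression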
Target sequence (P51843 207-470 limits assumed): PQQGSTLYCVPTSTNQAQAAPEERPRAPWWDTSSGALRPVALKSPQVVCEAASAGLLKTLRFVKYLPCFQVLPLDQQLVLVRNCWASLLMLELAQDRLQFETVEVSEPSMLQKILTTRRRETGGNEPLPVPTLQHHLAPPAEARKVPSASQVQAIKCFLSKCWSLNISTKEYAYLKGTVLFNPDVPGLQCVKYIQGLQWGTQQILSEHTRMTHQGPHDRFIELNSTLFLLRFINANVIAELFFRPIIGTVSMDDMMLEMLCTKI
AHR activator = human AHR activation; AHR-responsive luciferase reporter cells, luminescence; 320,000 tested, 2.5% active; activation, % at 5 µM; in the data active = activation above about 47%;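 note: 0% = vehicle wells and 100% = reference agonist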
* marks the source's active call; other numbers are inactive results; ? = inconclusive; . = not tested or not shown. In the library only some 5.4% were active in any assay of this set; here they are far more common.

SMILES | HSF1 inhib | HSF1 activator | FXN GAA850 act | NR0B1 inh | AHR activator
COc1ccc(C(=O)Nc2cccc3cccnc23)cc1OC | 57 | 68* | 2 | 0 | 17
CN(C)c1ccc(N=Nc2ccc(C(=O)O)cc2)cc1 | -48 | -55 | -4 | -5 | -1
CCNC(=O)/C(C#N)=C/c1c(N(Cc2ccccc2)Cc2ccccc2)nc2ccccn2c1=O | 22 | 66* | 3 | -2 | 3
CC(/C=N/NC(=O)c1ccco1)=C\c1ccccc1 | 35 | 55* | 1 | 1 | 0
COc1ccc(CCCNC(=O)C2CCC(=O)N(CC3CCCCC3)C2)cc1 (stereo unspecified) | 4 | -1 | 2 | 0 | 0
Cc1ccc([C@@H]2[C@@H]3C(=O)N(c4ccccc4)C(=O)[C@@H]3[C@]3(C)C(=O)N(Cc4ccc(-c5ccccc5)cc4)CC(=O)N23)o1 | 8 | -1 | 2 | -1 | 2
CN1CCN(CC(=O)Nc2sc3c(c2C(=O)Nc2ccccc2)CCCC3)CC1 | 3 | -2 | 1 | 0 | 4
O=C(N/N=C/c1ccc(Cl)cc1)c1ccc2c(c1)OCO2 | 36 | 55* | -1 | 0 | 9
Cc1nnc(-c2cnn(C)c2N)n1Cc1cccc(Cl)c1 | 6 | 3 | 1 | 0 | 54*
CC(C)C[C@@]12C(=O)N(c3cccc(Cl)c3)C(=O)N1[C@H](c1ccc(Cl)cc1)[C@@H]1C(=O)N(C3CCCCC3)C(=O)[C@@H]12 | 5 | 0 | 5 | 1 | 0
Cc1ccc(/C=N/Nc2nc(C(C)(C)C)cs2)o1 | -1 | 5 | 3 | -1 | 50*
Cc1[nH]c2ccccc2c1N=Nc1ccccc1F | 6 | 19 | 2 | 0 | 51*
CC(C)CCNC(=O)CCn1nc(-c2ccc(Cl)cc2)ccc1=O | 2 | 15 | 0 | 1 | 6
CN(C)c1cccc(Oc2nc3c(c(=O)n(C)c(=O)n3C)n2C)c1 | 0 | 5 | 0 | 3 | 15
COc1ccccc1NC(=O)C(=O)N/N=C/c1cccs1 | 1 | 24 | 7 | 1 | 47*
CC(=O)N1CCc2cc(S(=O)(=O)NCCC(=O)Nc3cccc(C)c3)ccc21 | -1 | 11 | -1 | 0 | 8
Nc1cccc2c1C(=O)N(C(=O)/C=C/c1cccc(F)c1)C2=O | 21 | 22 | 2 | -1 | 4
O=C(CC1(O)C(=O)Nc2ccc(Br)cc21)c1ccc2c(c1)OCO2 (stereo unspecified) | 8 | 57* | -3 | -1 | 6
CC(C)Cn1cnc2c(Sc3c([N+](=O)[O-])ncn3C)nc(N)nc21 | . | . | 0 | -1 | .
COc1ccc(CCNC(=O)Cc2ccccc2)cc1OC | 0 | 1 | 2 | 5.6* | -1
CCNc1nc(Cl)nc(-c2cn(-c3ccccc3)c3ccccc23)n1 | 2 | -1 | 1 | -1 | 62*
O=C(N/N=C/C=C/c1ccco1)c1cccnc1 | -9 | -8 | 3 | 2 | 5
C1=C(c2ccccc2)CCN(c2ncnc3nc[nH]c23)C1 | -75* | -79 | 0 | 0 | 8
CCOC(=O)N1CCC(NC(=O)CN2C(=O)CSc3ncccc32)CC1 | 2 | 24 | -1 | 5.0* | 1
O=C(O)c1ccc(CS(=O)(=O)c2c(Cl)cccc2Cl)o1 | -3 | -8 | 2 | 0 | 1
SMILES | HSF1 inhib | HSF1 activator | FXN GAA850 act | NR0B1 inh | AHR activator
COC(=O)c1cc2c(C(F)(F)F)nn(C)c2s1 | -7 | 11 | 0 | . | -1
CCCc1cc(C(=O)Nc2ccccc2C(=O)OC)no1 | -3 | -15 | 0 | 0 | 21
COc1cc(OC)cc(C(=O)NCCC(=O)NCCc2ccc(OC)c(OC)c2)c1 | 0 | -7 | 1 | 0 | 8
O=C/C(=C\Nc1ccc(Br)cc1)c1nc2ccccc2o1 | 1 | 8 | 1 | 0 | 49*
O=C(COc1cc(Cl)c(Cl)cc1Cl)Nc1cccc(O)c1 | 55 | 87* | -1 | 3 | 0
CC1CCCN(C(=O)CSc2nnc(-c3cccs3)o2)C1 (stereo unspecified) | 17 | 44 | 4 | 0 | 2
COc1ccccc1NC(=O)c1cnc(Nc2ccccc2OC)c2ccccc12 | -3 | 1 | 1 | -3 | 73*
CCCN1CC23C=CC(O2)C(C(=O)O)C3C1=O (stereo unspecified) | -4 | -5 | -1 | 5.0* | -2
CN=c1scc(-c2ccccc2F)n1/N=C/c1ccc[nH]1 | -87* | -90 | -16 | -5 | -3
O=C(NC1CCCC1)c1cc2cc(Br)ccc2o1 | 39 | 60* | 4 | 2 | 1
CCn1c(SCC(=O)N/N=C/C=C\c2ccccc2[N+](=O)[O-])nc2ccccc21 | -2 | 7 | 0 | 4 | 33
COc1cc(/C=N/NC2=NCCCCC2)ccc1O | 3 | -4 | 0 | -1 | 4
CCOc1ccccc1CN1CCN(Cc2[nH]c3ccccc3c2C)CC1CCO (stereo unspecified) | -12 | -14 | -4 | -1 | 51*
O=C(c1ccco1)N1CCN(C(=O)c2cccn3c(=O)c4c5c(sc4nc23)CCCC5)CC1 | . | . | 2 | 0 | .
Cc1cc2c(=O)n(C)c(SCC(=O)Nc3ccccc3C)nc2s1 | 14 | 13 | 2 | -2 | 2
Cn1c(=O)c(-c2ccccc2N)nc2ccccc21 | 2 | 17 | 2 | 0 | 41
CCC(C)c1ccc(NC(=S)N2CCN(S(C)(=O)=O)CC2)cc1 (stereo unspecified) | -4 | -6 | 0 | 3 | 3
CCOC(=O)N1CCN(c2nc(-c3ccccc3)c3ccccc3n2)CC1 | -3 | 20 | 2 | 0 | -2
Cc1cccc2cc3c(NC(=O)c4ccccn4)nn(C)c3nc12 | -8 | 1 | 1 | 1 | 49*
Cc1cccc(NC(=O)c2cc(-c3ccc(C)s3)nc3ccccc23)n1 | -44 | -50 | -5 | -2 | 56*
CCOC(=O)N1CCN(C(=O)/C(=C/c2cccs2)NC(=O)c2cccs2)CC1 | 6 | -8 | -1 | 0 | 0
O=C(NCCCN1CCOCC1)c1cc(S(=O)(=O)N2CCCCC2)ccc1Cl | . | . | 1 | 0 | .
Cc1cccc(NC(=O)c2ccc(C(=O)c3ccccc3)cc2)n1 | 29 | 40 | 1 | -1 | 5
Cc1cccc(NC(=O)c2ccc(NCC3CCCO3)c([N+](=O)[O-])c2)c1 (stereo unspecified) | 12 | 11 | 6 | -2 | -3
COc1ccc(-c2[nH]ncc2/C=N\NC(=O)c2ccc(Br)o2)cc1OC | 0 | 9 | 4 | 1 | 60*
Brc1ccc(-c2nc3ccccc3s2)s1 | 16 | ? | 3 | 3 | 17
Cc1cc(C)nc(NC(=S)Nc2ccccc2)n1 | 26 | 51* | 2 | 0 | 22
CCc1sc(C(=O)Nc2ccccc2N2CCOCC2)cc1C | 3 | -9 | 0 | -1 | 3
COC(=O)CCNC(=O)Cc1ccc(S(=O)(=O)N2CCCCC2)s1 | . | . | 0 | 0 | .

Assay outcomes from PubChem BioAssay.
